Reference: PubChem BioAssay AID1347069 (National Center for Advancing Translational Sciences (NCATS), 2019)
Screen size: about 44,000 compounds; fewer than 10 were called active. Calls follow the shape of the dose curve; as a rule, active = well fitted inhibition curve with a large enough effect; inconclusive = small, poorly fitted or top-dose-only effect; inactive = flat fitted curve, though single readings scatter. These entries were drawn from the full list.

target: Tumor susceptibility gene 101 protein (Homo sapiens) (UniProt Q99816); experiment: qHTS Validation Assay for Inhibitors of HIV-1 Budding by Blocking the Interaction of PTAP/TSG101: Sytravon Library Screen; details: Fluorescence polarization, FITC-PTAP peptide/Tsg101, 20 min; series mostly up to 115 µM
Sequence (Q99816 whole entry, looked up): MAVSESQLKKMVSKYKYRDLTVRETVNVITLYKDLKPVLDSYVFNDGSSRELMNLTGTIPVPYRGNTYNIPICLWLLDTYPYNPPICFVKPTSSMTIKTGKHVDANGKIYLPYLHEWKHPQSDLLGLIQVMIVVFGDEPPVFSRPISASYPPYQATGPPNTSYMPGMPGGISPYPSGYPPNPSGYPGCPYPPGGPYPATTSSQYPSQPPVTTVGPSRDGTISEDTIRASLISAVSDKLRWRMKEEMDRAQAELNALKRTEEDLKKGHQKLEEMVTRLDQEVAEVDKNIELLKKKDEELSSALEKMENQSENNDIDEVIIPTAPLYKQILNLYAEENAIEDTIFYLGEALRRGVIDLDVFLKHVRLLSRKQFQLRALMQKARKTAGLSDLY
Excerpt: Stages of the HIV-1 replication cycle, specifically virus assembly and release, provide underexploited targets for the development of novel antiviral inhibitors. The late stages of HIV-1 replication are mediated by the Gag precursor protein, Pr55Gag. Expression of Pr55Gag is both necessary and sufficient for the production of virus-like particles from Gag-expressing cells. The Gag protein hijacks key host proteins involved in endocytic machinery of the host cell to promote endosomal processing and viral budding. The budding process requires a direct interaction between a […] (PTAP) motif in the p6 domain of Gag and the cellular endosomal sorting protein known as Tsg101. In this way, the Gag PTAP motif promotes the host cells to recruit viral particles to the plasma membrane where the new viral particles are released, effectively turning the host cells into viral factories. A fluorescence polarization assay has been developed to quantitatively measure the PTAP-Tsg101 interaction which can be used to screen for inhibitors of this interaction. This assay was run against the NCGC Sytravon Library collection. NIH Molecular Libraries Probe Production Network [MLPCN] NIH Chemical Genomics Center [NCGC] Grant: R03 MH087464-01A1 PI Name: Dr. Eric Freed, NCI
Two uL of the Tsg101 binding domain in buffer (10 mM HEPES pH 7.5; 0.15 M NaCl, 0.01% Tween 20; 3 mM EDTA;0.1 mM TCEP) was dispensed into Greiner black MB 1536-well plates (final concentration 10 uM). Then, 23 nL of compounds or DMSO were delivered to each well using a pin tool. Finally, 2 uL of a FITC-labeled peptide containing the PTAP motif (1) in the same buffer was dispensed (50 nM final concentration) and the binding was allowed to proceed for 20 min. at r.t. Fluorescent polarization was determined using FITC excitation and polarized emission filters on a Perkin Elmer Envision. Assay cut-off (positive/negative criteria): Actives defined by CRC class, <25 µM; Efficacy <60% inhibition. The total fluorescent intensity from S and P channels will be used to flag fluorescent compounds.

Potency, inactive:
COc1cccc(CNC(=O)c2ccc3c(Cl)c4c(nc3c2)CCCC4)c1
CC1CCc2noc(NC(=O)c3ccc([N+](=O)[O-])cc3)c2C1 (configuration not stated)
COc1cccc(CNC(=O)CCc2nc(-c3ccc(C)cc3)no2)c1
O=C(Cn1ncc2c3ccccc3n(Cc3ccccc3)c2c1=O)NC1CCCCCC1
CCC(C(=O)Nc1cccc(Cl)c1C)n1nc(-c2ccc(C)cc2)ccc1=O (configuration not stated)
Cc1oc(C)c2c(=O)cc(-c3ccc4c(c3)OCO4)cc(OC(=O)c3ccc(Cl)cc3)c12
Cc1ccc(NC(=O)c2ccc3[nH]c(C)cc(=O)c3c2)c(C)c1
Cc1ccc(-n2nc(C)c3c(C)cc(=O)n(CC(=O)Nc4ccc(C(C)C)cc4)c32)cc1
CC(C)(C)c1ccc(C(=O)N2CCC(c3nc(-c4ccc(S(=O)(=O)N5CCCC5)cc4)no3)CC2)cc1
O=C(CSCc1cnn(-c2ccccc2)c1-n1cccc1)NCc1ccc(Cl)cc1
CC(=O)Nc1ccc(NC(=O)c2cc3sccc3n2Cc2ccc(F)cc2)cc1
CCCCOC(=O)/C(C#N)=C/c1ccc(-c2cccc(C(F)(F)F)c2)o1
COc1ccc(-c2nc(Cn3c(=O)cc(C)c4c(C)nn(-c5ccccc5)c43)c(C)o2)cc1OC
CSc1ccc(C2c3c(oc4ccccc4c3=O)C(=O)N2CCCN2CCOCC2)cc1 (configuration not stated)
Cc1ccc(NC(=O)Cc2ccc(NC(=O)N3CCCCc4ccccc43)cc2)cc1
Cc1cccc(NC(=O)c2ccc(F)c(S(=O)(=O)N(C)C3CCCCC3)c2)c1
CCC(=O)N1CCc2cc(Br)cc(S(=O)(=O)Nc3ccc(C)cc3C)c21
Cn1c(=O)c2c(ncn2CC(=O)Nc2cccc(C(F)(F)F)c2)n(C)c1=O
Cc1ccc(NC(=O)CSc2nnc3[nH]c(=O)cc(C)n23)cc1Cl
COc1ccc2c(CNCCc3ccccc3C)c(C(=O)O)n(Cc3ccccc3C)c2c1
Cc1oc(-c2ccccc2)nc1Cn1c(SCc2cccc(C(F)(F)F)c2)nc2cccnc21
CCOC(=O)N1CCc2c(sc3c2c(=O)n(-c2ccc(CC)cc2)c(=O)n3C)C1
COc1ccc(CCNC(=O)CN2C(=O)COc3ccc(S(=O)(=O)N4CCCC4)cc32)cc1OC
CCOc1ccccc1CNC(=O)c1ccc(-n2c(C)cc3c2CCC(C)C3)cc1 (configuration not stated)
Cc1oc2ccc(O)c(CN3CCCCC3)c2c1C(=O)Nc1cccc(C(F)(F)F)c1
Cc1ccccc1-c1nc2cc(NC(=O)c3cccc(OCCC(C)C)c3)ccc2o1
Cc1ccc(S(=O)(=O)c2nc(-c3cccs3)oc2N2CCCCC2)cc1
CCCn1c(NCc2ccccc2F)nc2ccccc21
COc1cccc2c1cc1c(=O)n(CC(=O)N3CCN(c4ccccc4)CC3)nc(C)n12
CCc1ccc(NC(=O)c2cnc3c(-c4ccccc4)c(C)nn3c2C)cc1
O=C(CSc1nc2ccccc2nc1Cc1ccccc1)N1CCCCC1
CCc1cc2c(-c3ccccc3)cc(=O)oc2c2c1OCN(Cc1ccc(C)cc1)C2
Cc1ccc(C)c(N2CCN(S(=O)(=O)c3ccc4c(c3)C(C(C)C)C(=O)N4)CC2)c1 (configuration not stated)
COc1ccccc1CNC(=O)c1ccc(NC(=O)N2CC(C)Sc3ccccc32)cc1 (configuration not stated)
COc1ccc(NC(=O)Nc2cccc(-c3noc(C)n3)c2)cc1
O=C(Nc1cc(Cl)cc(Cl)c1)c1ccc2c(c1)N(Cc1cccc(Cl)c1)C(=O)c1ccccc1S2=O (configuration not stated)
CCc1nn(CC(=O)Nc2cc(C)cc(C)c2)c(=O)c2cc3sccc3n12
COc1ccc(CCNC(=O)c2ccc3c(c2)nc(C)n3-c2ccc(Br)cc2)cc1OC
CN(Cc1ccccc1)c1ncnc2onc(-c3ccc(F)cc3)c12
COc1cc(OC)c(NC(=O)c2cnc(N3CCCC3)nc2C)cc1Cl
Cc1ccc(OCC(=O)OCc2cc(=O)n3nc(C4CC4)sc3n2)cc1
Cc1ccccc1-n1c(=O)c2ccccc2n(Cc2ccc(F)cc2)c1=O
O=S(=O)(c1ccc(Br)cc1)c1nnn2c1nc(NC1CCCCCC1)c1sccc12
Cc1cc(C)cc(NC(=O)c2cnc3sc(N4CCCC4)nn3c2=O)c1
CCCCn1c(=O)c2oc3ccccc3c2n(CC(=O)Nc2ccccc2OC)c1=O
Cc1ccccc1CNC(=O)CCc1cn(Cc2ccccc2C)c2ccccc12
COc1ccc(N2C(=O)CS(=O)(=O)C23C(=O)N(Cc2ccc(C)cc2)c2ccccc23)cc1Cl (configuration not stated)
Cc1ccc(/C=C(\C#N)C(=O)Nc2cc(C)ccc2C)cc1
COc1ccc(-c2nc3ccc(C(=O)NCc4ccc(C)cc4)cc3nc2-c2ccc(OC)cc2)cc1
Cc1ccc(C)c(N2CCN(C(c3ccccc3)c3nnc(-c4ccccc4)o3)CC2)c1 (configuration not stated)
COc1cccc(Cn2c(SCc3ccc(C(=O)N4CCC(C)CC4)cc3)nc3ccncc32)c1
Cc1nc2ccc(S(=O)(=O)N(CC(=O)Nc3ccc(F)cc3)Cc3ccccc3)cc2s1
CCOC(=O)C1CCC(CN(Cc2ccc(OC)cc2)S(=O)(=O)c2ccc(F)c(C(=O)Nc3cc(C)ccc3C)c2)CC1 (configuration not stated)
O=C(CNS(=O)(=O)c1cccs1)N1CCN(c2ccccc2Cl)CC1
COc1ccc(Cn2c(=O)n(-c3ccccc3C)c(=O)c3c4c(sc32)CN(C(C)=O)CC4)cc1
Cc1ccc(OCCSc2nc(-c3cccs3)nc3cc(=O)[nH]n23)cc1Cl
O=C(c1cccc(Br)c1)N1CCN(Cc2cc(=O)n3nc(-c4ccccc4)sc3n2)CC1
Cc1ccc(NC(=O)CN2C(=O)CC(C)Sc3ccccc32)c(C)c1 (configuration not stated)
O=C(OCc1cc(=O)n2nc(C3CC3)sc2n1)c1ccccc1Cl
CCOC(=O)c1ccc(NC(=O)CCS(=O)(=O)c2ccc3c(c2)oc(=O)n3C)cc1
O=C(O)c1ccc(Nc2nc(-c3ccccc3)c3cc(Br)ccc3n2)cc1
Cc1csc2nc(COC(=O)c3ccccc3NC(=O)c3ccccc3Cl)cc(=O)n12
Cc1ccccc1-c1nc2scc(CCNC(=O)C(=O)Nc3ccc(F)cc3F)n2n1
CCc1ccccc1N(C)C(=O)C1CCCN(c2ncnc3onc(-c4ccc(F)cc4)c23)C1 (configuration not stated)
COc1ccc(NC(=O)Cn2cc(C(=O)c3ccncc3)c(=O)c3cc(C)ccc32)cc1Cl
CCCCCn1c(CCCNC(=O)c2ccccc2OC)nc2ccccc21
NS(=O)(=O)c1ccc(NC(=O)COc2ccc(S(=O)(=O)NC3CCCCC3)cc2)cc1
COc1ccc(OC)c(NC(=O)CSC2=Nc3ccccc3C3=NC(CC(=O)NCc4ccc(F)cc4)C(=O)N23)c1 (configuration not stated)
Fc1ccc(-c2nn(-c3ccccc3Cl)c3c2cnc2ccccc23)cc1
Cc1ccc(CCNC(=O)c2ccc3c(c2)N(Cc2cc(C)ccc2C)C(=O)c2ccccc2S3=O)cc1 (configuration not stated)
Cc1cc2c(cc1C)C(c1cccc(OC(C)C)c1)CC(=O)N2 (configuration not stated)
COc1ccccc1CNc1nc2ccc(Cl)cc2n2cnnc12
CCc1nn(CCCC(=O)NCc2ccccc2OC)c(=O)c2cc3occc3n12
CCOC(=O)c1[nH]c(C)c(CCC(=O)NCc2ccccc2C)c1C
CC(C)c1ccc(S(=O)(=O)Nc2ccc(O)c(Sc3nc4ccccc4s3)c2)cc1
Cc1cccc(NC(=O)N2CCN(C)c3ncccc32)c1C
O=C(C1CCC(Cn2c(=O)c3sccc3n(Cc3ccccc3F)c2=O)CC1)N1CCCCC1 (configuration not stated)
CC1CCC(N2CC(=O)N(CCC3=CCCCC3)C(c3ccc(F)cc3)C2=O)CC1 (configuration not stated)
COc1cccc(N=C2SC(C(=O)Nc3cccc(Cl)c3)CC(=O)N2C)c1 (configuration not stated)
COc1ccc(-c2cn3c(C)c(C(=O)Nc4cc(C)cc(C)c4)sc3n2)cc1
Cc1ccc(C(=O)Nc2ccc(C(=O)O)cc2)cc1S(=O)(=O)Nc1ccccc1
COC(=O)c1ccc(NC(=O)c2cnn(-c3ccc(Cl)cc3)c2C2CCN(C(=O)OC(C)(C)C)CC2)cc1
CCCCCCn1nnc2sc(-c3ccccc3)cc2c1=O
CC(C)Cn1c(=O)c2ccccc2n2c(-c3cccc(Cl)c3)nnc12
CCOc1ccccc1C(=O)Nc1ccc(S(=O)(=O)N2CCCCC2c2cccnc2)cc1 (configuration not stated)
CCn1c(C)c(C)c2cc(C(=O)NCCc3cc(OC)ccc3OC)ccc21
COc1cc(NC(=O)CSc2nc3nc(C)c(Cc4ccc(C)cc4)c(C)n3n2)cc(OC)c1OC
O=C(c1ccc2c(c1)N(Cc1ccccc1)C(=O)c1ccccc1S2(=O)=O)N1CCC(Cc2ccccc2)CC1
O=C(CCS(=O)(=O)c1ccccc1)N(Cc1cccnc1)c1nc2c(F)cccc2s1
CC(C)(C)c1ccc(C(=O)Nc2ccc3c(c2)CCCN3C(=O)c2cccs2)cc1
Cc1c(Cl)cccc1-c1ccc(CNCCCSc2nnnn2C)o1
CSc1cccc(NC(=O)CN2C(=O)CCc3cc(S(=O)(=O)N4CCCCC4)ccc32)c1
Cc1cccc(CNS(=O)(=O)c2ccc(-c3cnc(C4CC4)o3)cc2)c1
Cc1cc(C)c2sc(NC(=O)c3ccc(S(=O)(=O)N4CCCC4)cc3)nc2c1
CCOc1ccccc1C(=O)Nc1ccc2c(c1)N(C)C(=O)c1ccccc1S2
CCc1ccc(S(=O)(=O)Nc2cc3c(C(=O)OCc4ccccc4)c(C)oc3c3ccccc23)cc1
Cc1cc(Nc2cccc(C(F)(F)F)c2)nc2ccc(NC(=O)c3ccc(=O)[nH]c3)cc12
CCc1nnc(SCc2nc(-c3cccc(C)c3)oc2C)c2cc3sc(C)cc3n12
O=C(NCCC1=CCCCC1)c1ccc2c(c1)N(Cc1ccccc1F)C(=O)c1ccccc1S2(=O)=O
Cc1ccc(C2c3[nH]c4ccccc4c3CCN2C(=O)c2cccc(C)c2)cc1 (configuration not stated)
Cc1ccc2oc(=O)c3cnn(CC(=O)N4CCN(c5cccc(Cl)c5)CC4)c3c2c1
Cc1ccc(-c2nn3c(=O)cc(CN4CCN(S(=O)(=O)c5ccc(Cl)cc5)CC4)nc3s2)cc1
CSc1ccc(CCNC(=O)c2ccc3c(c2)nc2n3CCOC2)cc1
Cc1ccc2c(c1)c1c(c(=O)n(-c3ccccc3)c(=O)n1CC(=O)c1ccc(Cl)cc1)n2C
Cn1c(=O)sc2cc(NS(=O)(=O)c3ccc(C(C)(C)C)cc3)ccc21
COc1ccccc1C(=O)Nc1c(C(=O)N(C)Cc2ccccc2)sc2nc(C)c(Cl)c(C)c12
Cc1ccc(Cl)cc1N1CCN(C(=O)c2cccn3c(=O)c4cc(Cl)ccc4nc23)CC1
